Laboratory results as given in PubChem BioAssay (Tox21).
Active and inactive are the calls of the source. A call without a number means that no potency is given here. Calls come from the whole dose curve.

Biological target: Gonadotropin-releasing hormone receptor (Homo sapiens) (UniProt P30968)
Assay: Human gonadotropin-releasing hormone receptor (GnRHR) small molecule agonists, calcium flux assay in GnRHR-HEK293 cells (AID 1920063); note: nearly all actives have a fitted effect of over 35% in size
How it was run: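 Intracellular calcium rise is the read-out: engineered human GnRHR HEK293 cells, dye-loaded, are exposed to DMSO-dissolved compounds and fluorescence at Ex/Em 480/540 is tracked for 3 min.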
Potency is the fitted concentration of half-maximal effect.

Chain of Gonadotropin-releasing hormone receptor (Homo sapiens) (P30968 whole entry, looked up): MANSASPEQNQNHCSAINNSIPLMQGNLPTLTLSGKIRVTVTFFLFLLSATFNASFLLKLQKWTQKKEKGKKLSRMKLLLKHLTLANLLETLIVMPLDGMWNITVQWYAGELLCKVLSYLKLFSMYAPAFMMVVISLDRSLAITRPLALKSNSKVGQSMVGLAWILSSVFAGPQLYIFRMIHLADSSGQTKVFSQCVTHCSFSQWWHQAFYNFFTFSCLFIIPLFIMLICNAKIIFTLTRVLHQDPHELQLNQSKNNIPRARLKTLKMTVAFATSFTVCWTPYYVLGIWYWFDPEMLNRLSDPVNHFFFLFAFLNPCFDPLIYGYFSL

For `O=C(NN1CCCC1)NS(=O)(=O)c1ccc(Cl)cc1`, the Potency was “inactive”.

For `O=C1CCc2cc(OCCCCc3nnnn3C3CCCCC3)ccc2N1`, the Potency was “inactive”.

`O=S(=O)(O)c1cc(O)c2ccc(Nc3ccccc3)cc2c1` was tested, and the Potency was “inactive”.

With `O=C(c1ccc(O)c(O)c1)c1ccc(O)cc1O` the Potency was “inactive”.

For `CCC(CC)CO`, the Potency was “inactive”.

`C=COCCOCCOC=C` was tested, and the Potency was “inactive”.

For `CN(C)[C@@H]1C(=O)C(C(N)=O)=C(O)[C@@]2(O)C(=O)C3=C(O)c4c(O)cccc4C[C@H]3C[C@@H]12`, the Potency was “inactive”.

For `NC(Cc1c[nH]c2ccccc12)C(=O)O` (configuration not stated), the Potency was “inactive”.

With `Cc1ccc(S(=O)(=O)C(I)I)cc1` the Potency was 38.9 µM (active).

In the case of `CC(C)(N)C#N`, the Potency is reported as “inactive”.

In the case of `CC1(C)CCC[C@]2(C)[C@H]3CCO[C@]3(C)CC[C@@H]12`, the Potency is reported as “inactive”.

With `CCC(C)(CCC(C)C)C(=O)[O-].CCC(C)(CCC(C)C)C(=O)[O-].[Zn+2]` (configuration not stated) the Potency was “inactive”.

With `COc1ccc(Cc2cnc(N)nc2N)cc1OC` the Potency was “inactive”.

In the case of `COc1cc(/C=C/C(=O)CC(=O)/C=C/c2ccc(O)c(OC)c2)ccc1O`, the Potency is reported as 39.2 µM (active).

`CN(C)C(=O)Nc1ccccc1` was tested, and the Potency was “inactive”.

`Clc1ccc(C(Cn2ccnc2)OCc2ccsc2Cl)c(Cl)c1` (configuration not stated) was tested, and the Potency was “inactive”.

`CO[C@]12C[C@@H](COC(=O)c3cncc(Br)c3)CN(C)[C@@H]1Cc1cn(C)c3cccc2c13` was tested, and the Potency was “inactive”.

With `CO[Si](C)(OC)OC` the Potency was “inactive”.

With `COC(=O)[C@@H]1CC2=CC(=O)CC[C@]2(C)[C@@]23O[C@@H]2C[C@@]2(C)[C@@H](CC[C@@]24CCC(=O)O4)[C@H]13` the Potency was “inactive”.

In the case of `CNC(=O)C(c1ccccc1)c1ccccc1`, the Potency is reported as “inactive”.

In the case of `Cc1cc(C(C#N)c2ccc(Cl)cc2)c(Cl)cc1NC(=O)c1cc(I)cc(I)c1O` (configuration not stated), the Potency is reported as “inactive”.

With `COc1cc(NS(=O)(=O)c2ccc(N)cc2)nc(C)n1` the Potency was “inactive”.
